Results filed as inconclusive are left out. A call without a number means that no potency is given here. Calls of active or inactive are those of the source. Calls come from the whole dose curve; as a rule, active = well fitted inhibition curve with a large enough effect; inconclusive = small, poorly fitted or top-dose-only effect; inactive = no such curve, though single readings can be large or run the other way.
Experiment: qHTS for Inhibitors of the Aldehyde Dehydrogenase Family (ALDH1A2, ALDH1A3, ALDH2, ALDH3A1) (AID 2061307); note: nearly all actives have a fitted effect of over 50% in size; for potency: test system not described further here
Settings: ALDH inhibition qHTS; series mostly up to 50.3 µM
Potency is the fitted concentration of half-maximal effect.

Row | Compound | Potency
1 | CN(C)c1ccc(C(=O)NCC(=O)OC(C(=O)Nc2cc(C(F)(F)F)ccc2Cl)c2ccccc2)cc1 (stereo unspecified) | inactive
2 | CN(C)[C@H]1CCN(c2cccc(Nc3nn4c(=O)c5ccccc5nc4s3)c2)C1 | inactive
3 | C=C1[C@@H](OC(C)=O)CC[C@@]2(C)[C@@H](OC(C)=O)[C@H](OC(C)=O)C3=C(C)C[C@H](OC(=O)C(C)CC)[C@@H]([C@@H](OC(C)=O)[C@H]12)C3(C)C (stereo partly specified) | inactive
4 | COc1ccc(-c2nc3ccccc3c(=O)n2Cc2ccco2)cc1COc1ccc(NC(C)=O)cc1 | 20.1 µM (active)
5 | O=C1Nc2ccccc2/C1=C/c1cccc(C(=O)O)c1 | 2.24 µM (active)
6 | Cc1cc(-c2nnc3n2CCCCC3)c(C)n1-c1cccc2ccccc12 | inactive
7 | O=c1[nH]c(CN2CCOCC2)nc2sc3c(c12)CCCC3 | inactive
8 | CN(C)CCCNc1ccc(NC(=O)c2cccs2)cn1 | inactive
9 | Nc1ccccc1OC1=NS(=O)(=O)c2ccccc21 | inactive
10 | Nc1ccc(Nc2cc(O)c3ncccc3c2)cc1 | inactive
11 | O=C(OCC#CCSc1nnc(-c2cccc3ccccc23)o1)c1ccncc1 | inactive
12 | COc1ccc(C2=Nn3c(nnc3-c3ccccc3OC)SC2)cc1 | 2.01 µM (active)
13 | Nc1nccc(-c2c(-c3ccc(F)cc3)ncn2C2CCCCC2)n1 | inactive
14 | c1nc(NCC2CC2)c2cc(-c3ccc4c(c3)OCO4)ccc2n1 | inactive
15 | O=C([C@@H]1CCCN(c2ccc3[nH]c(C4(n5cc(Cl)cn5)CC4)nc3n2)C1)N1CCCC1 | inactive
16 | Cc1ccc(CN(C)c2ccc(N3CCN(C)CC3)cc2)cc1 | inactive

From PubChem BioAssay (NCATS)
